Compound activity deposited in PubChem BioAssay by several laboratories.
Anthrax LF prot = blocks Bacillus anthracis lethal factor protease; multiplex microsphere protease cleavage assay, LF; actives 0.12% (n = 360,000); AID 588501; inhibition, % at 10 µM; also: plate controls were buffer without enzyme for full effect and enzyme alone for no effect
BoNT-A LC inh2 = inhibitors of Botulinum neurotoxin A light chain protease | multiplex microsphere protease substrate cleavage, flow cytometry | inhibition, % at 10 µM | actives 0.17% (n = 360,000) | AID 588499; also: plate controls were buffer without enzyme for full effect and enzyme alone for no effect
SARS 3CLpro inh = SARS-CoV 3CLpro protease inhibition; P0C6X7; recombinant SARS-CoV 3CLpro, quenched FRET peptide cleavage; inhibition, % at 6 µM; actives 0.14% (n = 290,000); in the data active = inhibition above about 12%
CCHF vOTU inh = CCHFV vOTU protease inhibition; actives 0.55% (n = 370,000); inhibition, % at 11.5 µM; Pep-AMC fluorescence; AID 651958; in the data active = inhibition above about 30%; also: 0% = vehicle wells with enzyme and 100% = no enzyme wells
BoNT F protease = blocks Botulinum neurotoxin F light chain protease | Multiplex microsphere protease cleavage assay, flow cytometry | inhibition, % at 10 µM | actives 0.22% (n = 360,000) | AID 588497; in the data active = inhibition above about 35%, passing the limit was not always enough; inconclusive = no clear call, values can overlap the other calls; also: plate controls were buffer without enzyme for full effect and enzyme alone for no effect
Bead autofluor = flagged as autofluorescent in microsphere protease counterscreen | fluorescence intensity (no concentration beside the values) | actives 3.1% (n = 360,000) | compound autofluorescence counterscreen, microsphere flow cytometry; hits give high values | AID 624483; in the data active = fluorescence intensity above about 16000; inconclusive = no clear call, values can overlap the other calls
* marks the source's active call; other numbers are inactive results. Rows were chosen to be rich in hits. Some 3.9% of all compounds tested hit in one or more screens of this group. Rule as the data show it, unless noted: active = inhibition above about 30%; inconclusive = no clear call, values can overlap the other calls; inactive = below that.

How did COc1ccc(-c2nc(C#N)c(N3CCc4ccccc4C3)o2)cc1OC do in these assays?
Anthrax LF prot: -7; BoNT-A LC inh2: -2; SARS 3CLpro inh: -1; CCHF vOTU inh: -7; BoNT F protease: -5; Bead autofluor: 17078*

Results for Cc1ccc(SCC(=O)Nc2ccc(S(N)(=O)=O)cc2)cc1 ?
Anthrax LF prot: -4; BoNT-A LC inh2: 0; SARS 3CLpro inh: -5; CCHF vOTU inh: -2; BoNT F protease: -3; Bead autofluor: 4395

What do the screens show for `CCOC(=O)N1CCN(C2=C(NS(=O)(=O)c3ccc(Br)cc3)C(=O)c3ccccc3C2=O)CC1`?
Anthrax LF prot: -7; BoNT-A LC inh2: 0; CCHF vOTU inh: 13; BoNT F protease: -2; Bead autofluor: 2730

How did O=C(CN1C(=O)NC2(CCc3ccccc32)C1=O)Nc1ccc(N2CCOCC2)cc1 (stereo not given) do in these assays?
Anthrax LF prot: -3; BoNT-A LC inh2: 0; SARS 3CLpro inh: -4; CCHF vOTU inh: -3; BoNT F protease: -3; Bead autofluor: 16378*

Results for CCN=C1SC(CC(=O)NC(N)=O)C(=O)N1CC (stereo not given) ?
Anthrax LF prot: -1; BoNT-A LC inh2: 0; SARS 3CLpro inh: -3; CCHF vOTU inh: -11; BoNT F protease: -10; Bead autofluor: 4206

Results for CCc1c(C)sc(NC(=O)c2cc(-c3cc(OC)ccc3OC)on2)c1C#N ?
Anthrax LF prot: -2; BoNT-A LC inh2: 4; SARS 3CLpro inh: 2; CCHF vOTU inh: -5; BoNT F protease: 6; Bead autofluor: 21969*

What do the screens show for `COc1cccc(CNC(=O)C2CSC3(C)CCC(=O)N23)c1` (stereo not given)?
Anthrax LF prot: 3; BoNT-A LC inh2: 12; CCHF vOTU inh: 3; BoNT F protease: 29; Bead autofluor: 17016*

How did CCOC(=O)CSc1nc2ccccc2n1CC(=O)NC(C)(C)C do in these assays?
Anthrax LF prot: -1; BoNT-A LC inh2: -3; SARS 3CLpro inh: 2; CCHF vOTU inh: -18; BoNT F protease: -4; Bead autofluor: 21055*

How did CCOC(=O)CSc1nnc(C)c(=O)[nH]1 do in these assays?
Anthrax LF prot: -2; BoNT-A LC inh2: 0; SARS 3CLpro inh: 0; CCHF vOTU inh: -1; BoNT F protease: -6; Bead autofluor: 2981

How did CCOC(=O)c1sc(-c2ccc(F)cc2)cc1N do in these assays?
Anthrax LF prot: -2; BoNT-A LC inh2: -5; SARS 3CLpro inh: 0; CCHF vOTU inh: 4; BoNT F protease: -9; Bead autofluor: 25606*

What do the screens show for `O=C(CCNc1ccc(F)cc1)c1cccc([N+](=O)[O-])c1`?
Anthrax LF prot: -2; BoNT-A LC inh2: inconclusive; SARS 3CLpro inh: 3; CCHF vOTU inh: -3; BoNT F protease: -2; Bead autofluor: 20472*

Results for Cc1ccc2c(c1)C1CS(=O)(=O)N(CCc3ccccc3)C(=O)N1C2 (stereo not given) ?
CCHF vOTU inh: 18

Results for Cc1ccc(NC(=O)C2CCCN(S(=O)(=O)c3ccc4c(c3)oc(=O)n4C)C2)nc1 (stereo not given) ?
Anthrax LF prot: -7; BoNT-A LC inh2: -1; SARS 3CLpro inh: -5; CCHF vOTU inh: 30*; BoNT F protease: 4; Bead autofluor: 5941

What do the screens show for `O=C(O/N=C1/CCSc2ccccc21)c1ccc(F)cc1`?
Anthrax LF prot: -3; BoNT-A LC inh2: inconclusive; SARS 3CLpro inh: 6; BoNT F protease: -6; Bead autofluor: 24780*

How did CCN1CCN(c2ccc(Cl)cc2NC(=O)c2ccc(-n3nc(C)cc3C)cc2)CC1 do in these assays?
CCHF vOTU inh: -9

Results for NCc1csc(Nc2ccc(C(=O)c3ccccc3)cc2)n1 ?
Anthrax LF prot: -6; BoNT-A LC inh2: 0; CCHF vOTU inh: 1; BoNT F protease: -4; Bead autofluor: 3478

Results for Nc1nc(SCC(=O)O)[nH]c(=O)c1NC(=O)c1ccco1 ?
Anthrax LF prot: -1; BoNT-A LC inh2: -2; SARS 3CLpro inh: 3; CCHF vOTU inh: 10; BoNT F protease: -6; Bead autofluor: 6914

Results for NC(=O)c1ccsc1NC(=O)C1CCCN1S(=O)(=O)c1ccc(Cl)cc1 (stereo not given) ?
Anthrax LF prot: -1; BoNT-A LC inh2: 0; SARS 3CLpro inh: 0; CCHF vOTU inh: -4; BoNT F protease: 0; Bead autofluor: 20384*

Results for C=C(C)CSc1nnc(-c2cc(OC)c(OC)c(OC)c2)n1N ?
Anthrax LF prot: 1; BoNT-A LC inh2: -5; SARS 3CLpro inh: 3; CCHF vOTU inh: -3; BoNT F protease: -6; Bead autofluor: 21195*

How did O=C(c1ccc(F)c(F)c1)N1CCC(Oc2cccnc2)CC1 do in these assays?
CCHF vOTU inh: 0

Results for Cc1nn(CC(=O)NCCCN2CCCC2)c(=O)c2nn(-c3ccccc3)c(C)c12 ?
Anthrax LF prot: -1; BoNT-A LC inh2: 2; SARS 3CLpro inh: 4; CCHF vOTU inh: -5; BoNT F protease: -1; Bead autofluor: 5160

How did Cc1ccc2nc(NCCO)nc(-c3ccccc3)c2c1 do in these assays?
Anthrax LF prot: 1; BoNT-A LC inh2: 1; SARS 3CLpro inh: 1; CCHF vOTU inh: -63; BoNT F protease: 0; Bead autofluor: 23056*

Results for CN(C)CCNC(=O)C1CCCNC1=O (stereo not given) ?
Anthrax LF prot: 0; BoNT-A LC inh2: inconclusive; SARS 3CLpro inh: 0; CCHF vOTU inh: 0; BoNT F protease: -3; Bead autofluor: 22891*

What do the screens show for `CCCOc1ccc(C(=O)N2CCN(c3ccc(NC(=O)CC)cc3Cl)CC2)cc1`?
Anthrax LF prot: 1; BoNT-A LC inh2: inconclusive; SARS 3CLpro inh: -3; CCHF vOTU inh: -5; BoNT F protease: -4; Bead autofluor: 20982*

How did CCCCOc1ccccc1C1C(C(=O)OC)=C(C)N(C)C(C)=C1C(=O)OC do in these assays?
Anthrax LF prot: 1; BoNT-A LC inh2: 0; SARS 3CLpro inh: -3; CCHF vOTU inh: 4; BoNT F protease: -2; Bead autofluor: 22647*

Results for Cc1cc(C(F)(F)F)n(-c2nc(C(=O)Nc3ccccc3Oc3ccccc3)cs2)n1 ?
SARS 3CLpro inh: 2

What do the screens show for `COc1ccc(-c2nc3c(-c4ccc(F)cc4)cnn3cc2C)cc1F`?
Anthrax LF prot: 0; BoNT-A LC inh2: -1; SARS 3CLpro inh: 1; CCHF vOTU inh: 14; BoNT F protease: -12; Bead autofluor: 4348

Results for COc1ccccc1CNC(=O)c1cccs1 ?
Anthrax LF prot: 2; BoNT-A LC inh2: -2; SARS 3CLpro inh: -5; CCHF vOTU inh: 5; BoNT F protease: -2; Bead autofluor: 23731*

What do the screens show for `COc1ccccc1-c1ccc(Nc2cccc(C(F)(F)F)c2)nn1`?
Anthrax LF prot: -1; BoNT-A LC inh2: 1; SARS 3CLpro inh: 2; CCHF vOTU inh: -5; BoNT F protease: -12; Bead autofluor: 2907

Results for O=C(CSc1n[nH]c(-c2cccs2)n1)NCc1ccc2c(c1)OCO2 ?
Anthrax LF prot: -5; BoNT-A LC inh2: 1; SARS 3CLpro inh: 1; CCHF vOTU inh: 7; BoNT F protease: 0; Bead autofluor: 22840*
